# Records with an inconclusive call do not appear. Active and inactive are the calls of the source. The call rests on the fitted dose curve; in most records, active means well fitted inhibition curve with a large enough effect; inconclusive means small, poorly fitted or top-dose-only effect; inactive means no such curve, though single readings can be large or run the other way.
# Target: Cytochrome P450 3A4 (Homo sapiens) (UniProt P08684)
# Assay: qHTS Assay for Inhibitors and Substrates of Cytochrome P450 3A4 (AID 884); further: nearly all actives have a fitted effect of over 50% in size
# Conditions: recombinant CYP3A4, Luciferin-PPXE luminescence; series mostly up to 57.1 µM; activity change, negative = inhibition: at the top concentration
# Method in brief: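 Luminescent readout of luciferin produced by CYP3A4 (20 nM) dealkylation of Luciferin-PPXE, 25 uM (its KM). NADPH-driven reaction ran 60 min at RT after 10 min compound preincubation; data scaled to 57 uM ketoconazole as 100% inhibition.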
# On the % scale 0 is the no-effect control and ±100 the full control effect; potency means the concentration at half of the fitted maximal effect.
# Chain of Cytochrome P450 3A4 (Homo sapiens) (P08684 whole entry, looked up): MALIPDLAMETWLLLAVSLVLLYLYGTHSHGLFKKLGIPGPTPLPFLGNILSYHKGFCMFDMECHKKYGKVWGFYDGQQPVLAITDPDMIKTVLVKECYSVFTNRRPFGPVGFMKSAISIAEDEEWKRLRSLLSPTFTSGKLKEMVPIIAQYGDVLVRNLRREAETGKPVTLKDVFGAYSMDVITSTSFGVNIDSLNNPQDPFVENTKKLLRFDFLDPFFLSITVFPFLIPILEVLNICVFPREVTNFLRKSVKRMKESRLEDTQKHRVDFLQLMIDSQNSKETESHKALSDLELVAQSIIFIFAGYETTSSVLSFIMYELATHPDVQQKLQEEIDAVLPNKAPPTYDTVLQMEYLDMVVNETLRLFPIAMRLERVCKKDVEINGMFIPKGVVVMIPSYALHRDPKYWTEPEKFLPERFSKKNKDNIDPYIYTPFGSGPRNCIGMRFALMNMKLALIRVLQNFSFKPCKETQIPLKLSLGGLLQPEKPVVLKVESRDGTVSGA
Compound,"activity change, negative = inhibition",Potency
O=c1cc(-c2ccccc2)oc2cc(O[C@@H]3O[C@H](CO)[C@@H](O)[C@H](O)[C@H]3O)c(O)c(O)c12,-13.6% (inactive),
COC(=O)CC[C@@H](C)[C@H]1CC[C@H]2[C@@H]3CC[C@@H]4C[C@H](O)CC[C@]4(C)[C@H]3C[C@H](O)[C@]12C,-21.8% (inactive),
COc1ccccc1-c1oc2ccccc2c(=O)c1O,,25.1 µM (active)
OC1CCC2Cc3ccccc3N=C12 (stereo unspecified),-21.8% (inactive),
CC1(C)CC[C@]2(C(=O)O)CC[C@]3(C)C(=CCC4[C@@]5(C)CC[C@H](O)C(C)(C)[C@@H]5CC[C@]43C)C2C1 (stereo partly specified),-15.8% (inactive),
COc1ccc2c(c1OC)C(Cc1ccccc1)N1CCc3cc4c(cc3C1C2)OCO4 (stereo unspecified),,1 µM (active)
CC(=O)Nc1ccc(-c2nc3ccc(Cl)cc3[nH]2)cc1,11.8% (inactive),
C=C(CO)C1Cc2c(ccc3c(=O)c4c(oc23)COc2cc(OC)c(OC)cc2-4)O1 (stereo unspecified),-11.9% (inactive),
C[C@H]1O[C@@H](O[C@H]2[C@@H](O)C[C@H](O[C@H]3[C@@H](O)C[C@H](O[C@H]4CC[C@]5(C)C6CC[C@]7(C)[C@@H](C8=CC(=O)OC8)CC[C@]7(O)C6CC[C@@H]5C4)O[C@@H]3C)O[C@@H]2C)C[C@H](O)[C@@H]1O (stereo partly specified),-19.7% (inactive),
CC1CCC2[C@](C)(CO)C(O)CC[C@]2(C)C12CCC(CO)(CCO)O2 (stereo partly specified),-25.4% (inactive),
CC(=O)OC1CCC2(C)C(CCC3(C)C2C(=O)C=C2C4CC(C)(C(=O)OCCN5CCCCC5)CCC4(C)CCC23C)C1(C)C (stereo unspecified),-28% (inactive),
CNC(=O)Oc1ccc2c(c1)C1(C)CCN(C)C1N2C (stereo unspecified),-11.8% (inactive),
O=c1c(O)c(-c2ccc(O)c(O)c2)oc2c(OC[C@@H]3O[C@@H](O)[C@@H](O)[C@H](O)[C@H]3O)c(O)cc(O)c12,-17% (inactive),
OC[C@H]1O[C@@H](OC[C@H]2O[C@@H](O)[C@H](O)[C@@H](O)[C@@H]2O)[C@H](O)[C@@H](O)[C@@H]1O,-23.4% (inactive),
CC(=O)Oc1ccc(/C=C/C(=O)CC2OC(Oc3cc(OC(C)=O)c4c(c3)O[C@@H](c3ccc(OC(C)=O)cc3)CC4=O)C(OC(C)=O)C(OC(C)=O)C2OC(C)=O)cc1 (stereo partly specified),-22.6% (inactive),
COc1ccc(-c2coc3cc(OC4OC(CO)C(O)C(O)C4O)cc(O)c3c2=O)cc1 (stereo unspecified),0.599% (inactive),
COc1cccc2c1C(=O)CC(c1ccccc1)O2 (stereo unspecified),-26.5% (inactive),
C[C@@H]1O[C@@H](OC[C@H]2O[C@@H](Oc3c(-c4cccc(O)c4O)oc4cc(O)cc(O)c4c3=O)[C@H](O)[C@@H](O)[C@@H]2O)[C@H](O)[C@H](O)[C@H]1O,-20.7% (inactive),
COc1ccc(/C=C/C(=O)c2ccc(C)s2)cc1,-67.3% (inactive),
O=C(/C=C/c1ccc(OCc2ccccc2)cc1)c1cccs1,-7.98% (inactive),
CC(=O)OC1CCC2(C)C(=CCC3C2CCC2(C)C3C[C@@H]3O[C@]32C(C)=O)C1 (stereo partly specified),39.1% (inactive),

# From PubChem BioAssay (NCATS)
